GLP-1R agonist – qHTS of GLP-1 Receptor Agonists. Glucagon-like peptide 1 receptor (Homo sapiens), P43220. HEK293 GLP-1R CRE-luciferase, luminescence, 4-6 h; cells express a hypersensitive GLP-1R form. Potency, µM (titrated, usually from 45.6 µM), for inactives: at the highest dose activation, actives largely listed as activators. actives 0.007% (n = 380,000). AID 624172, 2012; further: % of control where 0% means no effect
GLP1R cytotox – qHTS of GLP-1 Receptor Inverse Agonists: Cytotox Screen. HEK293 cAMP-luciferase reporter cells, luminescence, 24 h. Potency, µM (highest dose often 38.3 µM), without a hit: top-dose activity change, negative = inhibition, most hits filed as inhibitors. actives 0.13% (n = 410,000). AID 624418, 2012;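 further: loss of luciferase light is scored as toxicity; on the % scale 0 is the no-effect control and ±100 the full control effect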
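Here, cytotoxicity is scored as loss of luminescence. The MLSMR collection was tested on cells seeded in medium containing 10% Nu serum, with a 24 hr compound exposure preceded by 12 hours of culture.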
PTHR1 ag – qHTS for PTHR1 Agonists: Primary Screen. actives 0.075% (n = 410,000). Potency, µM (top dose mostly 115 µM), inactives show at the top dose activation, hits mostly activators. HEK293 GP2 PTHR1 cells, GloSensor cAMP luminescence, 1 h. Parathyroid hormone/parathyroid hormone-related peptide receptor (Homo sapiens), Q03431; further: nearly all actives have a fitted effect of over 55% in size
Target sequence (Q03431 whole entry, looked up): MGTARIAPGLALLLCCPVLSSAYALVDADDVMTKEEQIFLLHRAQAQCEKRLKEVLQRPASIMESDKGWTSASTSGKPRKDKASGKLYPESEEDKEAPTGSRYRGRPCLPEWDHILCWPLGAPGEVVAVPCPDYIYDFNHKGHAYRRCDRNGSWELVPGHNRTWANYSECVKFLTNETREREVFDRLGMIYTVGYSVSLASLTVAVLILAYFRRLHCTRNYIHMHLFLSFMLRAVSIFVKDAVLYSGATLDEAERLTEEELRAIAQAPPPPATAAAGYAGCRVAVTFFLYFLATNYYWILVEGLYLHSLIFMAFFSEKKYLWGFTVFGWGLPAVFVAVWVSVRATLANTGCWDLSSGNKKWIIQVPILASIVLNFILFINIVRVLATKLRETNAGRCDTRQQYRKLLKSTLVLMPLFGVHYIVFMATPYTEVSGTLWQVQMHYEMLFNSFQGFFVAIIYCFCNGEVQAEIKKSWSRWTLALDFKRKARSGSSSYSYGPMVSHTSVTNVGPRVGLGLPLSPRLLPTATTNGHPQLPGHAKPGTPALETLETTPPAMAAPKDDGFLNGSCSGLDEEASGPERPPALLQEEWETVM
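HEK-293-derived GP2 cells expressing PTHR1 and a GloSensor cAMP reporter, 3,000/well, plated overnight, given luciferin plus IBMX (each 0.5 mM as added) for 1 h at 37 °C, then compound for 1 h at 37 °C. Luminescence was read after 15 min at room temperature.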
GLP1R inv ag – qHTS of GLP-1 Receptor Inverse Agonists (Inhibition Mode) | Glucagon-like peptide 1 receptor (Homo sapiens), P43220 | HEK293 GLP-1R CRE-luciferase, luminescence, 24 h; GLP-1R form is constitutively active | Potency, µM (highest dose often 38.3 µM), inactives show at the highest dose activity change, negative = inhibition, most hits filed as inhibitors | actives 1.6% (n = 410,000) | AID 624417, 2012; further: on the % scale 0 is the no-effect control and ±100 the full control effect; nearly all actives have a fitted effect of over 55% in size
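Inverse agonism was detected as reduced cAMP-driven luciferase luminescence after 24 h compound treatment. The cells were HEK293 clones expressing constitutively active human GLP-1R with the reporter. Reporter-only and GPR119 cell lines served as counterscreen controls.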
* hit, by the source's call; i = inactive; u = inconclusive; x = not tested or not shown; [ ] = remark or other dose. Shown are actives, neighbours in structure and some others; about 1.7% of the full set was active somewhere. The call rests on the fitted dose curve; in most records, active means well fitted curve in the direction sought with a large enough effect; inconclusive means small, poorly fitted or top-dose-only effect, or another doubt; inactive means no such curve, though single readings can be large; an effect the other way counts as inactive or inconclusive. Potency means the concentration at half of the fitted maximal effect.

SMILES	GLP-1R agonist	GLP1R cytotox	PTHR1 ag	GLP1R inv ag
CCCCNC(=O)c1ccccc1NC(=O)CCSc1ccccc1	24.3%	5.3%	-21.2%[57.5 µM]	10µM*
COc1cc(OC)cc(-c2nnc(SCC(=O)N(Cc3ccccc3)C(C)(C)C)o2)c1	4.2%	8.0%	-5.2%[57.5 µM]	8.91µM*
Cc1cnc(NC(=O)c2ccc(OCC3CCCO3)cc2)s1 (stereo not given)	-5.0%	1.8%	-31.8%	5.01µM*
CCC(C)NC(=O)CO/N=C/c1ccccc1OC(F)F (stereo not given)	2.7%	16.3%	i	17.3%
C(=N\N1CCN(C2c3ccccc3-c3ccccc32)CC1)/c1ccccn1	-13.1%	16.2%	-4.2%	-12.9%
Cc1c(C)c2cccnc2c2ncccc12	1.9%	0.891µM*	u	u
CCCc1cc(C(=O)Nc2cccc3ccccc23)n(C)n1	18.2%	-7.9%	-2.0%	u
O=C(Nc1ccc(OCC(F)(F)C(F)F)c(C(F)(F)F)c1)c1ccc(Cl)cc1	-9.4%	-20.9%	-12.7%[57.5 µM]	3.55µM*
Cc1ccsc1/C=N/NC(=O)c1nnn(-c2nonc2N)c1CN(C)c1ccccc1	1.3%	1.0%	-33.2%	11.2µM*
Cc1ccc(-n2nnnc2SCC(=O)Nc2cc(C)on2)c(C)c1	0.5%	u	i	9.2%
CCN1c2ccccc2-c2nc(SCC(=O)NCc3ccc(Cl)cc3)ncc2S1(=O)=O	x	4.8%	i	u
COc1cc(/C=N/NC(N)=S)cc(Br)c1OCc1ccccc1F	-0.2%	5.62µM*	i	-6.9%
O=C(/C=C/c1ccc([N+](=O)[O-])cc1)NCc1ccccn1	6.8%	15.2%	i	9.3%
O=C(Nc1cccc(O)c1)c1cc(-c2ccc3c(c2)OCO3)on1	-6.9%	-9.4%	-92.4%	10µM*
Cc1ccc2nc(N(CCCN(C)C)C(=O)c3ccc(S(=O)(=O)N4CCCCCC4)cc3)sc2c1	-5.5%	u	i	u
CCC1=Nc2cc(C(=O)NCc3ccc(C)cc3)ccc2Sc2ccc(C)cc21	x	-20.3%	i	7.08µM*
COc1cc2c(cc1OC)C(COc1ccc3c(C)cc(=O)oc3c1)N(C(=O)c1ccc(C)cc1)CC2 (stereo not given)	x	-3.5%	i	37.0%
Cc1cc(C)c(C)c(S(=O)(=O)N2CCC(C(=O)N3CCN(c4ccc(F)cc4)CC3)CC2)c1C	8.9%	0.1%	-3.3%	5.01µM*
C(=C\c1ccccc1)/CSc1nnc(-c2ccncc2)n1Cc1ccco1	25.4%	-0.6%	-24.5%[57.5 µM]	-10.8%
O=C(CSc1ncccc1C(=O)Oc1ccccc1Cl)Nc1ccccc1Cl	x	0.1%	-10.0%	u
Cc1ccc(C)c(N2CCN(c3nc4ccccc4c4nc(-c5cccnc5)nn34)CC2)c1	x	4.8%	-26.6%	-3.4%
Cc1ccc(S(=O)(=O)Nc2ccc(NC(=O)Nc3ccc(F)cc3F)cc2)cc1	2.2%	-4.0%	-24.9%	5.62µM*
O=C(CC(CC(=O)c1ccccc1)c1ccccn1)c1ccccc1	14.5%	-0.9%	-9.9%	10µM*
Cc1[nH]c2ccccc2c1/C=N/NC(=O)c1cccc([N+](=O)[O-])c1	6.2%	20.7%	-61.6%	-30.0%
Cc1ccccc1OCCSc1nc2ccc(NC(=O)c3cccc(F)c3)cc2s1	x	-20.6%	-46.7%	u
SMILES	GLP-1R agonist	GLP1R cytotox	PTHR1 ag	GLP1R inv ag
CCN1CCCC1CNC(=O)c1ccc(Sc2ccccc2Cl)c([N+](=O)[O-])c1 (stereo not given)	7.0%	-28.1%	i	3.16µM*
CCCSc1nnc2c(n1)OC(CC)N(C(C)=O)c1ccccc1-2 (stereo not given)	x	-10.1%	i	4.0%
CCc1nc2c(cnn2-c2ccc(Cl)cc2)c(=O)n1-c1ccc(OC)cc1	2.5%	-8.0%	-10.6%[57.5 µM]	11.2µM*
Cc1cccc(CN2CCC(C(=O)Nc3cccc(-c4cscn4)c3)CC2)n1	6.2%	-20.1%	-36.2%	-26.0%
Cn1nnnc1SCCNCc1cc(Br)ccc1OCc1ccccc1Cl	-1.7%	-13.5%	-4.1%	10µM*
O=C(Cc1ccc(Cl)cc1)Nc1ccc(-c2nnc(-c3ccco3)o2)cc1	-11.2%	u	i	10µM*
O=C1C2C3CCCC3=C3CCCC3C2C(=O)N1c1cccc(Cl)c1 (stereo not given)	-1.7%	1.8%	-5.5%[57.5 µM]	3.55µM*
CCOC(=O)C1CCN(C(=O)c2cc3sc(C)cc3n2C)CC1	x	15.0%	i	28.0%
COc1cc(C)cc2oc(=O)c(CC(=O)N3CCN(C(=O)C4COc5ccccc5O4)CC3)c(C)c12 (stereo not given)	-6.1%	-15.7%	-15.9%	10µM*
Cc1cc(C)cc(Nc2nc(-c3ccc(S(=O)(=O)N4CCCC4)cc3)cs2)c1	1.4%	-17.8%	-63.9%	3.55µM*
CCc1nn(CC(=O)N2CCN(c3cccc(Cl)c3)CC2)c(=O)c2cc3sccc3n12	x	-7.2%	12.7%	4.3%
CSc1ccc(CCNc2ncnc3onc(C)c23)cc1	x	-1.4%	-86.7%	-20.1%
COc1cc(/C=N/NC(=O)CC2(C)OCCCO2)ccc1OCc1ccc(Cl)cc1Cl	16.2%	-3.4%	-18.2%	u
CCN(CC)S(=O)(=O)c1cccc(NC(=O)CC2CCCC2)c1	10.7%	12.7%	i	u
Cc1cc(C)c(NC(=O)Cn2c(=O)nc(-c3ccccc3)c3cc(Cl)ccc32)c(C)c1	x	7.0%	i	9.5%
O=C(CSc1nnc(Cc2cccs2)n1C1CCCCC1)N1CCCc2ccccc21	0.8%	u	-10.2%[57.5 µM]	3.55µM*
Cc1nn(C(C)C)c(C)c1CN1CCC(C(=O)Nc2cccc(-c3cccc(F)c3)c2)CC1	4.1%	u	-11.7%	5.01µM*
Cc1cccc(-c2noc(-c3ccccc3OCC(=O)Nc3ccccc3[N+](=O)[O-])n2)c1	x	7.3%	17.0%	9.1%
O=c1cc2c(nn1Cc1ccccc1Cl)-c1ccccc1CC2	u	-4.7%	-5.6%[57.5 µM]	10µM*
O=C1CSC2(C(=O)N(Cc3ccccc3F)c3ccccc32)N1c1cccc(C(F)(F)F)c1 (stereo not given)	3.0%	5.0%	-21.0%	u
CCN(Cc1nc(-c2ccc(Cl)cc2)no1)CC1CCCO1 (stereo not given)	4.5%	21.3%	-20.0%	1.26µM*
Cc1ccc(CCNC(=O)c2cn(C)c3ccc(S(=O)(=O)N(C)C4CCCCC4)cc3c2=O)cc1	x	-1.4%	-16.1%	7.5%
COC(=O)c1ccc(C(=O)OC)c(NC(=O)CSCc2ccc(Br)cc2)c1	-1.4%	-17.9%	-24.5%	7.94µM*
CCCCc1ccc(NC(=O)C2CCCC2)cc1	17.1%	-6.7%	-21.7%	10µM*
